Measurements published in ChEMBL document CHEMBL1157539, “Thousands of chemical starting points for antimalarial lead identification” (Nature, 2010).

Test system: Plasmodium falciparum
Assay: GSK_TCMDC: Inhibition of Plasmodium falciparum 3D7 in whole red blood cells, using parasite LDH activity as an index of growth. Test compounds present at 2uM
Type: functional

Row | SMILES | Inhibition [%]
1 | CCN(CC)CCN(Cc1ccc(-c2ccc(C(F)(F)F)cc2)cc1)C(=O)c1c[nH]c2ccc(Br)cc12 | 90
2 | c1ccc(COc2ccccc2COc2ccccc2-c2ccc3cccnc3n2)cc1 | 87
3 | Cc1cc(SC(C)(C)C)cc2c(Cl)c(C(N)=O)cnc12 | 98
4 | CC(C)(C)c1ccc(CN2CCC(NC(=O)c3cc(-c4cccc(C(F)(F)F)c4)cs3)C2)cc1.O=C(O)C(F)(F)F (configuration not stated) | 98
5 | O=C(O)C(F)(F)F.c1cc(CNC2CCN(CC3CCCCC3)CC2)cc(-n2ccnc2)c1 | 100
6 | CCCCCNc1nc(Nc2ccccc2C)nc2ccccc12.Cl | 100
7 | CC(C)[C@H](NC(=O)c1c(F)cccc1F)C(=O)Nc1ccc(Cc2nc3ccccc3s2)cc1 | 82
8 | CN(C)C(=S)N/N=C1/C(=O)Nc2ccc(OC(F)(F)F)cc21 | 93
9 | O=C(NC1CCCCN(Cc2ccccc2O)C1)c1cccc(C(F)(F)F)c1.O=C(O)C(F)(F)F (configuration not stated) | 93
10 | CCSc1ccc(C)cc1CON1C(N)=NC(N)=NC1(C)C.Cl | 94
11 | COc1cc(NCCCNCc2cn(S(=O)(=O)c3ccccc3)c3ccccc23)nc2ccccc12 | 100
12 | CC(CN1CCN(C)CC1)C(=O)Nc1cccc(-c2ccc(-c3nc4ccccc4[nH]3)s2)c1 (configuration not stated) | 97
13 | COc1ccc2nccc([C@@H](O)CN3CCC(NCCOc4ccccc4C(F)(F)F)CC3)c2c1.O=C(O)C(=O)O | 98
14 | COC(=O)C(C)NCC(=O)c1ccccc1.Cl (configuration not stated) | 97
15 | CO/C(=C\C=C\c1cc2cc(Cl)c(Cl)cc2[nH]1)C(=O)NCCCN1CCN(c2cccc(CCCO)c2)CC1 | 90
16 | O=C(Nc1ccc(C(=O)Oc2ccc(-c3ccccc3)cc2)cc1)N[C@@H](Cc1ccc(O)cc1)C(=O)NC1CCN(Cc2ccc(O)cc2)C1.O=C(O)C(F)(F)F (some centres not stated) | 94
17 | CCOC(=O)c1c(NC(=O)c2ccccc2)sc2c(O)c(CN(CC)CC)ccc12.Cl | 100
18 | c1ccc(Oc2ccc(Nc3ccnc4cc(-c5csc(CNCCN6CCOCC6)n5)ccc34)cc2)cc1 | 100
19 | Cc1[nH]c2ccc(-c3ccc(N(C)C)cc3)cc2c(=O)c1Cl | 97
20 | CC(C)CN1CCCN(Cc2cccc(NC(=O)c3ccc(-c4ccccc4)cc3)c2)CC1.O=C(O)C(F)(F)F | 99
21 | Cc1cc(N[C@@H](CC(C)C)C(=O)NCCOc2ccccc2)nc(Nc2ccccc2)n1.O=C(O)C(F)(F)F | 93
22 | CC(=O)C1=NN(c2ccc(Cl)cc2)C(c2cccs2)N1c1ccccc1 (configuration not stated) | 88
23 | O=C(NCCN1CCOCC1)c1csc(C2CCCN(C(=O)c3ccc(O)c(-c4cc(Cl)cc(Cl)c4)c3)C2)n1 (configuration not stated) | 97
24 | CC(C)(NCc1ncc[nH]1)c1nc(-c2ccc(Cl)c(O)c2)c(-c2ccncc2)[nH]1.Cl | 95
25 | O=C(Nc1ccc(Cl)c(Cl)c1)Nc1ccc2nccc(N3CCN(Cc4ccccc4)CC3)c2c1 | 100
26 | COc1ccc2nccc(NCC3(O)CCC(NCc4ccc5c(n4)NC(=O)CS5)CC3)c2n1.Cl (configuration not stated) | 100
27 | COc1ccc(-c2ccc(CNC(=O)c3cccc(C#N)c3)c(F)c2)cc1CN1CCCN(C)CC1.O=C(O)C(F)(F)F | 99
